Source: PubChem BioAssay (National Center for Advancing Translational Sciences (NCATS))
Tau fluor cs: counter-screen for tau fibril formation inhibitors. AID 1463. 0.93% of 280,000 active. tau K18 P301L Alexa594 fluorescence, heparin fibrillization. Potency, µM (doses to about 57.7 µM), inactives show at the highest dose activity change, negative = decrease; also: potency is read from the fitted curve at half-maximal effect; nearly all actives have a fitted effect of over 55% in size
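Human tau K18 P301L (15 uM unlabeled, 0.24 uM Alexa 594-labeled) in 100 mM sodium acetate pH 7 with 20 uM heparin, 6 hr at 37 C. ThT 30 uM added, 1 hr ambient; Alexa 594 FP and total fluorescence read at 555/632 nm.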
Sfp PPTase inh: blocks B. subtilis Sfp PPTase activity | Q9F4F7 | Biochemical Sfp PPTase activity, qHTS | Potency, µM, inactives show largest response in the series, negative = inhibition, most hits filed as inhibitors | 3.5% of 310,000 active | AID 1490;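 also: the enzyme is Sfp with the accession as filed and its product quenches rhodamine fluorescence; potency is read from the fitted curve at half-maximal effect; 0% = enzyme reaction without inhibitor and -100% = no enzyme wells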
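After 15 min at room temperature with compound, 15 nM Sfp received 5 uM rhodamine-CoA plus 12.5 uM BHQ-2-ybbR (50 mM Hepes pH 7.6, 10 mM MgCl2). Rate came from the fluorescence difference over 30 min, ex 525/em 598 nm.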
G9a block: blocks human histone lysine methyltransferase G9a; Q96KQ7; G9a H3K9 monomethylation, AlphaScreen, 2 h; Potency, µM (titrated, usually from 102 µM), for inactives: at the highest dose activity, negative = inhibition, actives largely listed as inhibitors; 8.8% of 350,000 active; AID 504332; also: potency is read from the fitted curve at half-maximal effect; nearly all actives have a fitted effect of over 75% in size
Target sequence (Q96KQ7 913-1193 limits assumed): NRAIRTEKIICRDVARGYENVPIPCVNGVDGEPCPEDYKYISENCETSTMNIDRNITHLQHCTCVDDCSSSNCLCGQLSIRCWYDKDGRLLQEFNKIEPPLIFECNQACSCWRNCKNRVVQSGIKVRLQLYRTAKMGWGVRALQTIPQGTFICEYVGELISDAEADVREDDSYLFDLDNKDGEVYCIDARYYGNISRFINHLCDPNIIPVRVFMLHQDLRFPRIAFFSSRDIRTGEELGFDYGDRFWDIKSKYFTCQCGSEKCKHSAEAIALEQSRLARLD
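Using a bead-based AlphaScreen, monomethylated H3K9 product from 2 h room-temperature reactions (G9a 20 nM, peptide 500 nM, SAM 20 uM) was detected with 0.5 ug/mL rabbit anti-H3K9me1 antibody.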
FBPA coupling cs: inhibits coupling enzyme system, counter-screen for aldolase hits. 0.67% of 290,000 active. AID 2472. coupling enzyme system counterscreen, AmpLite Red fluorescence. activity change, negative = inhibition, % at 58.2 µM, hits read low; in the data active = activity change below about -30%
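Activity here indicates interference with the coupling reaction, not aldolase inhibition. Compounds at 57.5 uM final met coupling enzymes for 10 min at RT; substrate and AmpLite Red detection followed, with a 525/598 nm fluorescence read after 20 min.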
Tau fibril ThT: tau fibrillization inhibition (ThT binding); P10636; recombinant tau K18 P301L, heparin-induced fibrillization, ThT fluorescence; Potency, µM (top dose mostly 57.4 µM), for the others: top-dose activity, negative = inhibition, hits mostly inhibitors; 2.1% of 270,000 active; AID 1460; also: potency is read from the fitted curve at half-maximal effect; nearly all actives have a fitted effect of over 55% in size
Target sequence (P10636 561-689 P618L limits assumed): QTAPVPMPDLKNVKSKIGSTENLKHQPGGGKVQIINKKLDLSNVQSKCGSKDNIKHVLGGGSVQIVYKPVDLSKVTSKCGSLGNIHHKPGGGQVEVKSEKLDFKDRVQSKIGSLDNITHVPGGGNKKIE
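Using a mix of unlabeled (15 uM) and Alexa 594-labeled (0.24 uM) tau K18 P301L, heparin-triggered fibrillization over 6 hr at 37 C was scored by ThT fluorescence.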
Tau FP inhib: tau fibrillization inhibition (FP) | K18 P301L tau heparin fibrillization, Alexa594 FP, 6 h | 0.39% of 280,000 active | Potency, µM (series often up to 57.7 µM), for the others: at the top dose activity, negative = inhibition, most hits filed as inhibitors | P10636 | AID 1468; also: potency is read from the fitted curve at half-maximal effect; nearly all actives have a fitted effect of over 55% in size
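Human K18 P301L fragment (15 uM unlabeled plus 0.24 uM Alexa 594-labeled) in 100 mM sodium acetate pH 7 with compound, aggregation induced by 20 uM heparin for 6 hr at 37 C. ThT (30 uM) added for 1 hr, then Alexa 594 FP read.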
* = called active by the depositor; ? = inconclusive; nt = no result given; [ ] = another dose, or the depositor's remark. An excerpt weighted towards active compounds, which were near 11% of everything screened. Unless noted, calls follow the shape of the dose curve; as a rule, active = well fitted curve in the direction sought with a large enough effect; inconclusive = small, poorly fitted or top-dose-only effect, or another doubt; inactive = no such curve, though single readings can be large; an effect the other way counts as inactive or inconclusive. Unless noted, % is scaled to controls: 0 for no effect and ±100 for the full control effect.

SMILES	Tau fluor cs	Sfp PPTase inh	G9a block	FBPA coupling cs	Tau fibril ThT	Tau FP inhib
COC(=O)[C@@]1(Cc2ccc(OC)cc2)[C@H]2c3cc(C(=O)N4CCCC4)n(CCF)c3C[C@H]2CN1C(=O)c1ccccc1	1%	-18%	nt	0	-14%	3%
CCN(C(=O)Cn1c(=O)n(Cc2ccccc2)c(=O)c2c1c1cc(OC)ccc1n2C)c1ccccc1	-5%	nt	?	nt	3%	0%
N#CC1=C(N)S[C@@H](C(=O)c2ccc(F)cc2)[C@@H]1c1cccs1	?	?	10µM*	-7	?	-16%
COc1ccccc1OCC#CCn1ccnc1	3%	-18%	3.2µM*	0	-1%	1%
Cc1cc(C(=O)CSc2nnc(-c3ccccc3)n2Cc2ccc3c(c2)OCO3)c(C)n1C	1%	-7%	28µM*	5	-8%	-2%
Cc1ccccc1Nc1c(-c2ccc(N3CCOCC3)cc2)nc2ccc(Br)cn12	-28%	nt	7.1µM*	nt	?	11%
COc1ccc(-n2c(Cc3cccn3C)nnc2SCC(=O)Nc2ccc(C)c(Cl)c2)cc1	-27%	-6%	45µM*	0	-17%	?
Fc1ccccc1N1CCN(C(c2ccccn2)c2nnnn2C2CCCCC2)CC1 (centres undefined)	-6%	-23%	14µM*	2	-17%	-2%
CCNCCC(CCC(C)C)c1ccc2c(c1)OCO2 (centres undefined)	-14%	?	1.6µM*	2	-7%	-3%
CCOC(=O)C1CCN(C(=O)c2cc3ccc4ccc(C)[nH]c4c3n2)CC1	-13%	nt	14µM*	nt	?	-2%
CC(C)CC(=O)NNC(=S)Nc1ccc(S(N)(=O)=O)cc1	-5%	20µM*	5.6µM*	0	-18%	-13%
O=C(/C=C/c1ccc(Cl)cc1Cl)N1CCN(c2ccccc2[N+](=O)[O-])CC1	0%	-20%	40µM*	-11	3%	0%
Oc1ccc(C2Nc3cccc4cccc(c34)N2)c(O)c1	7.9µM*[quencher]	-20%	45µM*	-8	14µM*	?
Cc1ccc(CN2CCCn3nc(C(=O)NCc4cc(C)ccc4C)cc3C2=O)cc1	4%	nt	5%[59 µM]	nt	-7%	13%
COc1ccc(/C=N/Nc2cc(C)nc3c(C)cccc23)cc1	nt	?	-9%	-3	nt	nt
Cc1ccc(NC(=O)c2ccc(N3CCCC3=O)cc2)cc1S(=O)(=O)N1CCCCC1	nt	nt	12%[12.7 µM]	nt	nt	nt
CN(CC(=O)NCCc1ccc(S(N)(=O)=O)cc1)Cc1c(F)cccc1Cl	nt	10%	50µM*	1	nt	nt
CC1CCN(C(=S)NC(=O)c2cccc([N+](=O)[O-])c2)CC1	nt	11%	71µM*	nt	nt	nt
CCn1c(SCC(=O)Nc2ccc(OC)c(S(=O)(=O)N3CCCCC3)c2)nnc1C1CC1	nt	nt	-40%	nt	nt	nt
N#C/C(=C/c1ccc(N2CCCCC2)cc1)c1cccc(F)c1	?	-8%	4%[59 µM]	1	?	12%
CSCC[C@H](NC(=O)c1ccc2c(c1)OCO2)c1nnc2ccccn12	nt	-4%	nt	-1	nt	nt
COC(=O)c1cc2oc(C)cc2n1Cc1ccc(Cl)cc1	-12%	nt	-30%[59 µM]	nt	?	-10%
Cc1ccccc1CN1CCCN(CC(=O)Nc2c(C)cccc2C)S1(=O)=O	-2%	nt	29%[59 µM]	nt	6%	-6%
COc1ccc(NC(=O)CN(C)C(=O)c2ccc3[nH]c4c(c3c2)CC(C)CC4)cc1 (centres undefined)	nt	nt	45µM*	nt	nt	nt
CC1=NN(c2ccc(C(=O)O)c(N)c2)C(=O)C1	-29%	?	4.5µM*	-37*	?	?
SMILES	Tau fluor cs	Sfp PPTase inh	G9a block	FBPA coupling cs	Tau fibril ThT	Tau FP inhib
COc1ccc(Nc2nc3c(S(=O)(=O)c4ccccc4)nnn3c3ccc(Cl)cc23)c(OC)c1	5%	nt	6%[59 µM]	nt	11%	0%
Oc1csc(Cc2nc(-c3ccc(-c4ccccc4)cc3)cs2)n1	-29%	-3%	78%[12.7 µM]	0	?	5%
COc1ccc(CC(=O)Nc2ccc(C(C)=O)cc2)cc1	-14%	50µM*	11%[12.7 µM]	-3	?	-5%
COc1ccc2sc(N(Cc3cccnc3)C(=O)c3ccc4c(c3)OCCO4)nc2c1	-17%	nt	-4%[59 µM]	nt	-6%	0%
CCOc1ccc(Cn2c(CNS(=O)(=O)c3ccc(Cl)s3)nc3cccnc32)cc1	-9%	nt	43%[59 µM]	nt	-1%	2%
CCOc1ccc(/C=N/n2c(-c3ccccc3)n[nH]c2=S)cc1	nt	-9%	0.5µM*	1	nt	nt
O=C(NC1CCCC1)C1CCN(C(=O)c2ccc(Cl)cc2Cl)CC1	nt	6%	19%	8	nt	nt
O=C(N/N=C/c1ccc(-c2ccc([N+](=O)[O-])cc2)o1)[C@H]1C[C@@H]1c1ccccc1	?	-13%	16%[59 µM]	-10	?	6%
O=C(Nc1cccc(Br)c1)c1cc(S(=O)(=O)N2CCCCC2)c[nH]1	-5%	nt	0%[59 µM]	nt	1%	-3%
CN(C)c1ccc(/C=N/NC(=O)c2ccn(C)n2)cc1	-16%	-4%	nt	2	?	4%
O=C1c2ccccc2NC(c2ccco2)N1O (centres undefined)	12%	-7%	?	-27	-2%	7%
Cc1cc(=O)n2c(C(=O)Nc3ccc(Br)cc3)c(C(=O)Nc3ccccc3)sc2n1	-7%	nt	-17%[59 µM]	nt	8%	?
O=C(CCN1C(=O)/C(=C/c2ccc(F)cc2)SC1=S)NCCc1cnc[nH]1	nt	-13%	28µM*	nt	nt	nt
O=C(c1ccncc1)N1N=C(c2ccc(Cl)cc2)CC1c1ccccc1O (centres undefined)	nt	-82%	20µM*	3	nt	nt
CCCc1nn2c(=O)cc(COC(=O)c3cccc(NC(=O)COc4ccccc4C)c3)nc2s1	-8%	nt	-1%[12.7 µM]	nt	?	5%
O=C1COc2ccc(-c3cc(-c4ccc(Cl)cc4)c4c(n3)-c3ccccc3OC4)cc2N1	-12%	nt	-7%[59 µM]	nt	3%	?
C[C@@H]1CCN=C(N)S1	3%	-31%	nt	6	2%	-8%
O=C(/C=C/c1ccccc1)c1ccccn1	-3%	28µM*	?	-5	?	10%
COc1ccc(-n2c(Cc3cccn3C)nnc2SCC(=O)Nc2ccc(F)cc2F)cc1	-6%	-5%	40µM*	3	-12%	2%
CC1CC1C(=O)OCC(=O)Nc1ccc(N=Nc2ccccc2)cc1 (centres undefined)	?	-14%	35µM*	0	7.9µM*	?
Cc1cccn2c(=O)c3cc(S(=O)(=O)c4ccccc4)c(=N)n(Cc4ccco4)c3nc12	4%	56µM*	-46%	6	-8%	0%
